Assay results: PubChem BioAssay AID1508601 (ICCB-Longwood Screening Facility, Harvard Medical School, 2020)
“And” between values parts separate entries of the source, which are not always exact repeats. Equal values may be shown once. Hit rate of the full screen: of about 5,700 compounds, about 85 (1%) were called active. This is one part of a sample in which actives are shown more often than they occur. Rule as the data show it: active = p53-positive nuclei above about 36% (passing the limit was not always enough); inactive = the rest.

Legend:
[1] = p53 stabilisation in HPV-positive human cells, imaging, p53-positive nuclei imaging, 24 h, 48 h (AID 1508601); conditions: 24/48 h
[2] = target: Cellular tumor antigen p53 (Homo sapiens) (UniProt P04637); experiment: as above; conditions: 24/48 h, stronger effect = higher value
[3] = measured here: cell number at 24 h, Library stock concentration: 80 uM
[4] = measured here: cell number at 24 h, Library stock concentration: 400 uM
[5] = measured here: cell number at 24 h, Library stock concentration: 2 mM
[6] = measured here: cell number at 24 h, Library stock concentration: 10 mM
[7] = measured here: cell number at 48 h, Library stock concentration: 80 uM
[8] = measured here: cell number at 48 h, Library stock concentration: 400 uM
[9] = measured here: cell number at 48 h, Library stock concentration: 2 mM
[10] = measured here: cell number at 48 h, Library stock concentration: 10 mM
[11] = Library stock concentration: 80 uM
[12] = Library stock concentration: 400 uM
[13] = Library stock concentration: 2 mM
[14] = Library stock concentration: 10 mM
[15] = measured here: p53 positive nuclei at 24 h, Library stock concentration: 80 uM
[16] = measured here: p53 positive nuclei at 24 h, Library stock concentration: 400 uM
[17] = measured here: p53 positive nuclei at 24 h, Library stock concentration: 2 mM
[18] = measured here: p53 positive nuclei at 24 h, Library stock concentration: 10 mM
[19] = measured here: cell number at 24 h, concentration not given here
[20] = measured here: cell number at 48 h, concentration not given here
[21] = measured here: p53 positive nuclei at 24 h, concentration not given here

Cellular tumor antigen p53 (Homo sapiens), sequence (P04637 whole entry, looked up): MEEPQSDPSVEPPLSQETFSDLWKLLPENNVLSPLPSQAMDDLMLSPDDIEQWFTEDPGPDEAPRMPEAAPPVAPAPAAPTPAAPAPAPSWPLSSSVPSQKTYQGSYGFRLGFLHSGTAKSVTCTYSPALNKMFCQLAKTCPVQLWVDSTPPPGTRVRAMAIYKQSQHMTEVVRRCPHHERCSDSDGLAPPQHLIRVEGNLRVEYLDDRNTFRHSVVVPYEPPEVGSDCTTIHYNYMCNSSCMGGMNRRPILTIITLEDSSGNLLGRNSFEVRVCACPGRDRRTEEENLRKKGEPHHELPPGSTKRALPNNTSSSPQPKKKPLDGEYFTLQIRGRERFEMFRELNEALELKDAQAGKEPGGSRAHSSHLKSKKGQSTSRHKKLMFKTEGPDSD

With `c1cc(NCCc2c[nH]c3ccccc23)cc(Nc2ccncc2)c1` the nuclei count, normalised [1, 3] was 103%, the nuclei count, normalised [1, 4] was 107% and the nuclei count, normalised [1, 5] was 107%. It also gave a nuclei count, normalised [1, 6] of 91.3%, a nuclei count, normalised [1, 7] of 101% and a nuclei count, normalised [1, 8] of 107%. For the same molecule, the nuclei count, normalised [1, 9] was 108%, the nuclei count, normalised [1, 10] was 77.6% and the p53-positive nuclei, normalised [2, 11] was -0.0385% (inactive). The p53-positive nuclei, normalised [2, 12] was -0.0904% (inactive), the p53-positive nuclei, normalised [2, 13] was -0.152% (inactive) and the p53-positive nuclei, normalised [2, 14] was -0.0614% (inactive). The p53-positive nuclei, normalised [2, 15] was -0.148%, the p53-positive nuclei, normalised [2, 16] was -0.0802% and the p53-positive nuclei, normalised [2, 17] was 0.142%. For the same molecule, the p53-positive nuclei, normalised [2, 18] was -0.0614%.
For `COc1ccc(CN2CCN(c3nccc(-c4c(C)nn(C)c4C)n3)CC2=O)cc1`, the nuclei count, normalised [1, 19] was 101%, the nuclei count, normalised [1, 20] was 105% and the p53-positive nuclei, normalised ([2]; concentration not given here) was -0.125% (inactive). For the same molecule, the p53-positive nuclei, normalised [2, 21] was -0.147%.
Work on `CN(C)CCC(CSc1ccccc1)Nc1ccc(S(=O)(=O)NC(=O)c2ccc(N3CCN(Cc4ccccc4-c4ccc(Cl)cc4)CC3)cc2)cc1[N+](=O)[O-]` (stereo not given) yielded a nuclei count, normalised ([1]; measured here: cell number at 24 h, Library stock concentration: 500 nM) of 120%, a nuclei count, normalised ([1]; measured here: cell number at 24 h, Library stock concentration: 1.5 uM) of 122% and a nuclei count, normalised ([1]; measured here: cell number at 24 h, Library stock concentration: 4.6 uM) of 117%. For the same molecule, the nuclei count, normalised ([1]; measured here: cell number at 24 h, Library stock concentration: 13.7 uM) was 121%, the nuclei count, normalised ([1]; measured here: cell number at 24 h, Library stock concentration: 41 uM) was 117% and the nuclei count, normalised [1, 3] was 111% and 86.3%. For the same molecule, the nuclei count, normalised ([1]; measured here: cell number at 24 h, Library stock concentration: 123 uM) was 117%, the nuclei count, normalised ([1]; measured here: cell number at 24 h, Library stock concentration: 370 uM) was 117% and the nuclei count, normalised [1, 4] was 109% and 85.3%. For the same molecule, the nuclei count, normalised ([1]; measured here: cell number at 24 h, Library stock concentration: 1.111 mM) was 113%, the nuclei count, normalised [1, 5] was 113% and 92.5% and the nuclei count, normalised ([1]; measured here: cell number at 24 h, Library stock concentration: 3.33 mM) was 105%. The nuclei count, normalised ([1]; measured here: cell number at 24 h, Library stock concentration: 3.333 mM) was 127%, the nuclei count, normalised [1, 6] was 111% and 80.6% and 116% and the nuclei count, normalised ([1]; measured here: cell number at 48 h, Library stock concentration: 500 nM) was 112%. For the same molecule, the nuclei count, normalised ([1]; measured here: cell number at 48 h, Library stock concentration: 1.5 uM) was 111%, the nuclei count, normalised ([1]; measured here: cell number at 48 h, Library stock concentration: 4.6 uM) was 112% and the nuclei count, normalised ([1]; measured here: cell number at 48 h, Library stock concentration: 13.7 uM) was 117%. The nuclei count, normalised ([1]; measured here: cell number at 48 h, Library stock concentration: 41 uM) was 114%, the nuclei count, normalised [1, 7] was 99.7% and 87.7% and the nuclei count, normalised ([1]; measured here: cell number at 48 h, Library stock concentration: 123 uM) was 112%. For the same molecule, the nuclei count, normalised ([1]; measured here: cell number at 48 h, Library stock concentration: 370 uM) was 113%, the nuclei count, normalised [1, 8] was 97.6% and 86% and the nuclei count, normalised ([1]; measured here: cell number at 48 h, Library stock concentration: 1.111 mM) was 112%. For the same molecule, the nuclei count, normalised [1, 9] was 98% and 96.4%, the nuclei count, normalised ([1]; measured here: cell number at 48 h, Library stock concentration: 3.33 mM) was 102% and the nuclei count, normalised ([1]; measured here: cell number at 48 h, Library stock concentration: 3.333 mM) was 126%. For the same molecule, the nuclei count, normalised [1, 10] was 106% and 92.8% and 127%, the p53-positive nuclei, normalised ([2]; Library stock concentration: 500 nM) was -0.0213% (inactive) and the p53-positive nuclei, normalised ([2]; Library stock concentration: 1.5 uM) was 0.0237% (inactive). The p53-positive nuclei, normalised ([2]; Library stock concentration: 4.6 uM) was 0.0183% (inactive), the p53-positive nuclei, normalised ([2]; Library stock concentration: 13.7 uM) was -0.104% (inactive) and the p53-positive nuclei, normalised ([2]; Library stock concentration: 41 uM) was -0.0533% (inactive). The p53-positive nuclei, normalised [2, 11] was 0.0591% (inactive) and -0.273% (inactive), the p53-positive nuclei, normalised ([2]; Library stock concentration: 123 uM) was -0.176% (inactive) and the p53-positive nuclei, normalised ([2]; Library stock concentration: 370 uM) was -0.136% (inactive). The p53-positive nuclei, normalised [2, 12] was 0.0679% (inactive) and 0.126% (inactive), the p53-positive nuclei, normalised ([2]; Library stock concentration: 1.111 mM) was -0.092% (inactive) and the p53-positive nuclei, normalised [2, 13] was -0.0104% (inactive) and 0.232% (inactive). The p53-positive nuclei, normalised ([2]; Library stock concentration: 3.33 mM) was -0.445% (inactive), the p53-positive nuclei, normalised ([2]; Library stock concentration: 3.333 mM) was -0.149% (inactive) and the p53-positive nuclei, normalised [2, 14] was -0.104% (inactive) and 0.208% (inactive) and -0.0111% (inactive). For the same molecule, the p53-positive nuclei, normalised ([2]; measured here: p53 positive nuclei at 24 h, Library stock concentration: 500 nM) was 0.154%, the p53-positive nuclei, normalised ([2]; measured here: p53 positive nuclei at 24 h, Library stock concentration: 1.5 uM) was -0.0609% and the p53-positive nuclei, normalised ([2]; measured here: p53 positive nuclei at 24 h, Library stock concentration: 4.6 uM) was -0.00335%. For the same molecule, the p53-positive nuclei, normalised ([2]; measured here: p53 positive nuclei at 24 h, Library stock concentration: 13.7 uM) was -0.0575%, the p53-positive nuclei, normalised ([2]; measured here: p53 positive nuclei at 24 h, Library stock concentration: 41 uM) was 0.00542% and the p53-positive nuclei, normalised [2, 15] was -0.0528% and -0.0593%. For the same molecule, the p53-positive nuclei, normalised ([2]; measured here: p53 positive nuclei at 24 h, Library stock concentration: 123 uM) was -0.105%, the p53-positive nuclei, normalised ([2]; measured here: p53 positive nuclei at 24 h, Library stock concentration: 370 uM) was -0.113% and the p53-positive nuclei, normalised [2, 16] was -0.0967% and 0.0394%. The p53-positive nuclei, normalised ([2]; measured here: p53 positive nuclei at 24 h, Library stock concentration: 1.111 mM) was -0.104%, the p53-positive nuclei, normalised [2, 17] was -0.0967% and 0.437% and the p53-positive nuclei, normalised ([2]; measured here: p53 positive nuclei at 24 h, Library stock concentration: 3.33 mM) was 0.0238%. The p53-positive nuclei, normalised ([2]; measured here: p53 positive nuclei at 24 h, Library stock concentration: 3.333 mM) was -0.165% and the p53-positive nuclei, normalised [2, 18] was -0.00444% and -0.0479% and 0.0019%.
With `CCCCC[C@@](C)(O)/C=C/[C@H]1[C@H](O)CC(=O)[C@@H]1C/C=C\CCCC(=O)O` the nuclei count, normalised [1, 19] was 101%, the nuclei count, normalised [1, 20] was 105% and the p53-positive nuclei, normalised ([2]; concentration not given here) was -0.0639% (inactive). It also gave a p53-positive nuclei, normalised [2, 21] of 0.0947%.
